{"source": "PubChem BioAssay (NCATS)", "note": "Values joined by “and” are separate entries in the source; they are usually repeats but may differ in a detail not shown here. Equal values may be shown once. Results filed as inconclusive are left out. Entries that show only a call come without a potency. Active and inactive are the calls of the source. The call rests on the fitted dose curve; in most records, active means well fitted inhibition curve with a large enough effect; inconclusive means small, poorly fitted or top-dose-only effect; inactive means no such curve, though single readings can be large or run the other way. Potency means the concentration at half of the fitted maximal effect."}
{"assay": "qHTS for Inhibitors of the Aldehyde Dehydrogenase Family (ALDH1A2, ALDH1A3, ALDH2, ALDH3A1) (AID 2061307); further: nearly all actives have a fitted effect of over 50% in size; on potency: test system not described further here", "conditions": "ALDH inhibition qHTS; series mostly up to 50.3 µM"}
{"smiles": "Cc1ccc(-c2ocnc2C(=O)N(C)Cc2cccc(C(N)=O)c2)cc1", "Potency": "inactive"}
{"smiles": "CC(Sc1nc2nn(C3COC3)cc2c(=O)n1-c1ccccc1)c1ccccn1", "note": "(stereo not given)", "Potency": "inactive"}
{"smiles": "O=C(c1cccs1)c1no[n+]([O-])c1C(=O)c1cccs1", "Potency": "1.59 µM (active)"}
{"smiles": "O=C(CSc1nc2ncccc2c(=O)n1-c1ccccc1)Nc1ccccc1", "Potency": "inactive"}
{"smiles": "O=C(Nc1ncc(CN2CCCCC2)s1)c1ccc(-c2cccc([N+](=O)[O-])c2)o1", "Potency": "11.3 µM (active)"}
{"smiles": "O=C(Nc1ccc2oc(-c3cccnc3)nc2c1)c1ccc(-c2ccccc2)o1", "Potency": "inactive"}
{"smiles": "Cc1ccc(N2CCN(C(=S)c3ccc(-c4ccccc4[N+](=O)[O-])o3)CC2)cc1", "Potency": "3.57 µM (active)"}
{"smiles": "Ic1ccc(CN2CCC(N(CCc3ccccc3)Cc3ccccc3)CC2)cc1", "Potency": "inactive"}
{"smiles": "Cc1nn(-c2ccc(C(F)(F)F)cn2)c(C)c1CC(=O)Nc1ccc(C(N)=O)cc1", "Potency": "inactive"}
{"smiles": "COc1ccc(-n2c(CSCc3ccccc3)c(C(C)=O)c3cc(O)ccc32)cc1", "Potency": "inactive"}
{"smiles": "O=C(O)c1cccc(Nc2ncnc3sccc23)c1", "Potency": "inactive"}
{"smiles": "COc1ccc([N+](=O)[O-])c(S(=O)(=O)c2ccc(C)cc2)n1", "Potency": "2.25 µM (active)"}
{"smiles": "Cc1ccc(NC(=O)Nc2cc3c(cc2N2CCCCC2)n(C)c(=O)n3C)cc1Cl", "Potency": "3.55 µM (active) and 798 nM (active)"}
{"smiles": "COC(=O)CNCc1c(O)ccc2ccccc12", "Potency": "6.34 µM (active)"}
{"smiles": "CC(C)(C)NC(=O)c1ccc(NC(=O)c2cn(-c3ccccc3)nc2-c2cccnc2)cc1", "Potency": "inactive"}
{"smiles": "O=C(Nc1cc(C(F)(F)F)ccc1Cl)c1nc2ccccc2nc1N1CCCCC1", "Potency": "inactive"}
{"smiles": "COc1ccc(OC)c(NC(=O)c2cc(C3CC3)nc3c2c(C)nn3-c2ccc(C)cc2)c1", "Potency": "inactive"}
{"smiles": "Cc1occc1C(=O)N1CCc2cc(-c3nc(NC(=O)Cc4ccc5c(c4)OCO5)sc3C)ccc21", "Potency": "7.08 µM (active)"}
{"smiles": "CC1(C)c2nc(-c3ccc(F)cc3)c(Nc3ccc(F)cc3)n2CCN1C(=O)CN", "Potency": "inactive"}
{"smiles": "COc1ccc(C2Nc3c(OC)ccc(OC)c3C(=O)N2Cc2ccccc2)cc1COc1ccc(NC(C)=O)cc1", "note": "(stereo not given)", "Potency": "2.83 µM (active)"}
{"smiles": "N[C@H](CCC(=O)Nc1cccc(-c2nn3c(=O)cc(N4CCNCC4)nc3s2)c1)C(=O)O", "Potency": "inactive"}
{"smiles": "COc1ccc(CN2CCN(C(=O)c3cc4c(s3)CCC4)CC2)cc1", "Potency": "inactive"}
{"smiles": "O=C(Nc1nc2ccccc2c(=O)s1)c1ccc(F)cc1Cl", "Potency": "inactive"}
{"smiles": "CNc1nc2c(s1)C(c1ccccc1Br)CC(=O)N2", "note": "(stereo not given)", "Potency": "10.1 µM (active)"}
{"smiles": "COc1ccc(F)cc1NC(=O)Cc1csc(-c2ccccc2Cl)n1", "Potency": "inactive"}
{"smiles": "CC(=O)Nc1ccc(NC(=O)c2cc(=O)c3ccccc3o2)cc1", "Potency": "inactive"}
{"smiles": "Cn1c(=O)n(C)c2cc(N3CCCC3)c(NC(=O)Nc3ccccc3)cc21", "Potency": "inactive"}
{"smiles": "O=C(c1ccco1)N1CCN(Cc2nc3ccccc3c(=O)n2-c2ccccc2[N+](=O)[O-])CC1", "Potency": "inactive"}
{"smiles": "O=C1CCc2ccc(NC(=O)c3ccn(-c4ccccc4F)n3)cc2N1", "Potency": "inactive"}
{"smiles": "O=C(Nc1cccc(S(=O)(=O)N2CCOCC2)c1)c1ccc(CN2CCc3ccccc3C2)cc1", "Potency": "3.98 µM (active)"}
{"smiles": "CC(=O)c1cccc(Nc2cc(C)nc3nc(-c4ccccc4C)nn23)c1", "Potency": "inactive"}
{"smiles": "CCOc1ccc(C(=O)NCc2nc(-c3ccc(Cl)cc3)no2)cc1OCC", "Potency": "inactive"}
{"smiles": "Cc1ccc(S(=O)(=O)Nc2ccc(O)c3ccccc23)c(C)c1", "Potency": "14.2 µM (active)"}
{"smiles": "CN(C)c1ccc(C(=O)Nc2nnc(C3=COCCO3)o2)cc1", "Potency": "inactive"}
{"smiles": "Cc1sc(NC(=O)Cc2ccc3c(c2)OCO3)nc1-c1ccc2c(c1)CCN2C(=O)c1cncn1C", "Potency": "7.94 µM (active)"}
{"smiles": "O=C(Nc1ccc(S(=O)(=O)N2CCOCC2)cc1)c1ccc(CN2CCc3ccccc3C2)cc1", "Potency": "inactive"}
{"smiles": "Fc1ccc(Cn2cnc3ccccc32)cc1Cl", "Potency": "8.96 µM (active)"}
{"smiles": "O=C1Cc2cc(S(=O)(=O)N3CCN(c4ccc(C(=O)O)cc4)CC3)ccc2N1", "Potency": "inactive"}
{"smiles": "Cc1ccc(-c2cc(-c3c(Cc4ccc(S(N)(=O)=O)c(F)c4)c(CC4CC4)nn3-c3nc(C(=O)O)cs3)ccc2F)s1", "Potency": "17.9 µM (active)"}
{"smiles": "COc1ccc(-n2c(C)c(C(=O)c3ccccc3)c3cc(O)ccc32)cc1", "Potency": "inactive"}
